Data from the supplement of paper PMC10849652.
Targets with a hit are over-represented here; the source holds about 7,900 in all. About 0.6% of all pairs of compound and target were hits.

How the values were obtained:
Assay in all cases: log2 fold change, soluble protein after heating vs DMSO (PISA); higher = thermal stabilisation; K562 cells, 10 uM, 30 min; active = over 0.2 and 3.5 SD of the protein, either way, in both replicates (recomputed)
[1] = compound: C1=CC=C(C=C1)[C@H](COC2=CC3=C(C=C2)NC(=O)N3)NC(=O)C4=CC=CN(C4=O)CC5=CC(=C(C=C5)F)F
Outline: (§1)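 Aliquots of K562 cells (2×10^6 cells/mL) treated with 10 μM compound for 30 min were heated for 3 min over 48°C-58°C. After pooling and extraction in PBS with 0.5% NP-40 at 4°C, soluble protein from a 21,000xg, 90 min spin was quantified by TMTpro 16plex LC-MS/MS with channel sums equalised. Thermal stability is expressed against control samples, from duplicates, as a log2 fold change.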

[2] = compound: CC1=C(SC2=C1C(=N[C@H](C3=NN=C(N32)C)CC(=O)N)C4=CC=C(C=C4)Cl)C
Outline: as §1

[3] = compound: CC1=C2C(=CC=C1)N=C(N(C2=O)C3=CC=CC=C3C)CN4C=NC5=C(N=CN=C54)N
Outline: as §1

[4] = compound: Cc1sc2c(c1C)C(c1ccc(Cl)cc1)=N[C@@H](CC(=O)OC(C)(C)C)c1nnc(C)n1-2
Outline: as §1

[5] = compound: c1ccc([C@@H]2C[C@H]2NC2CCNCC2)cc1
Outline: as §1

Measured: log2 fold change

TRIM44 (UniProt Q96DX7)
inactive: [1] -0.027 | [2] 0.008 | [3] -0.002 | [4] -0.006 | [5] 0.012

TRAPPC8 (UniProt Q9Y2L5)
inactive: [1] -0.01 | [2] 0.05 | [3] 0.046 | [4] 0.012 | [5] -0.018

VARS2, A0A0G2JL52
inactive: [1] -0.006 | [2] 0.006 | [3] 0.044 | [4] -0.004 | [5] -0.015

XPNPEP1 isoform 3 (UniProt Q9NQW7)
inactive: [1] -0.017 | [2] 0.081 | [3] 0.021 | [4] 0.002 | [5] -0.029

VPS52 (UniProt Q8N1B4)
inactive: [1] 0.068 | [2] 0.036 | [3] 0.137 | [4] -0.057 | [5] -0.028

TXNL1 (UniProt O43396)
inactive: [1] 0.005 | [2] 0.051 | [3] 0.056 | [4] -0.01 | [5] 0.015

WDR18 (UniProt Q9BV38)
inactive: [1] 0 | [2] 0.011 | [3] -0.019 | [4] -0.037 | [5] 0.019

TMEM87B (UniProt Q96K49)
inactive: [1] 0.04 | [2] 0.083 | [3] -0.031 | [4] -0.036 | [5] 0.012

TNPO3 (UniProt Q9Y5L0)
inactive: [1] -0.035 | [2] 0.063 | [3] 0.014 | [4] -0.022 | [5] -0.007

TRMT61A (UniProt Q96FX7)
inactive: [1] 0.157 | [2] -0.033 | [3] -0.051 | [4] 0.141 | [5] -0.049

TXNIP (UniProt Q9H3M7)
inactive: [1] -0.011 | [2] 0.148 | [3] -0.012 | [4] -0.039 | [5] -0.099

UBE2Q1 (UniProt Q7Z7E8)
inactive: [1] -0.041 | [2] 0.061 | [3] 0.053 | [4] -0.001 | [5] 0.062

UHRF1BP1L (UniProt A0JNW5)
inactive: [1] 0.024 | [2] 0.099 | [3] 0.05 | [4] -0.027 | [5] -0.018

WARS1 (UniProt G3V3P2)
inactive: [1] 0.095

UBE2E3 (UniProt Q969T4)
inactive: [1] -0.076 | [2] 0.119 | [3] 0.115 | [4] -0.088 | [5] -0.023

WNK1 isoform 7 (UniProt Q9H4A3)
Sequence of UniProt Q9H4A3 (Q9H4A3 whole entry, looked up): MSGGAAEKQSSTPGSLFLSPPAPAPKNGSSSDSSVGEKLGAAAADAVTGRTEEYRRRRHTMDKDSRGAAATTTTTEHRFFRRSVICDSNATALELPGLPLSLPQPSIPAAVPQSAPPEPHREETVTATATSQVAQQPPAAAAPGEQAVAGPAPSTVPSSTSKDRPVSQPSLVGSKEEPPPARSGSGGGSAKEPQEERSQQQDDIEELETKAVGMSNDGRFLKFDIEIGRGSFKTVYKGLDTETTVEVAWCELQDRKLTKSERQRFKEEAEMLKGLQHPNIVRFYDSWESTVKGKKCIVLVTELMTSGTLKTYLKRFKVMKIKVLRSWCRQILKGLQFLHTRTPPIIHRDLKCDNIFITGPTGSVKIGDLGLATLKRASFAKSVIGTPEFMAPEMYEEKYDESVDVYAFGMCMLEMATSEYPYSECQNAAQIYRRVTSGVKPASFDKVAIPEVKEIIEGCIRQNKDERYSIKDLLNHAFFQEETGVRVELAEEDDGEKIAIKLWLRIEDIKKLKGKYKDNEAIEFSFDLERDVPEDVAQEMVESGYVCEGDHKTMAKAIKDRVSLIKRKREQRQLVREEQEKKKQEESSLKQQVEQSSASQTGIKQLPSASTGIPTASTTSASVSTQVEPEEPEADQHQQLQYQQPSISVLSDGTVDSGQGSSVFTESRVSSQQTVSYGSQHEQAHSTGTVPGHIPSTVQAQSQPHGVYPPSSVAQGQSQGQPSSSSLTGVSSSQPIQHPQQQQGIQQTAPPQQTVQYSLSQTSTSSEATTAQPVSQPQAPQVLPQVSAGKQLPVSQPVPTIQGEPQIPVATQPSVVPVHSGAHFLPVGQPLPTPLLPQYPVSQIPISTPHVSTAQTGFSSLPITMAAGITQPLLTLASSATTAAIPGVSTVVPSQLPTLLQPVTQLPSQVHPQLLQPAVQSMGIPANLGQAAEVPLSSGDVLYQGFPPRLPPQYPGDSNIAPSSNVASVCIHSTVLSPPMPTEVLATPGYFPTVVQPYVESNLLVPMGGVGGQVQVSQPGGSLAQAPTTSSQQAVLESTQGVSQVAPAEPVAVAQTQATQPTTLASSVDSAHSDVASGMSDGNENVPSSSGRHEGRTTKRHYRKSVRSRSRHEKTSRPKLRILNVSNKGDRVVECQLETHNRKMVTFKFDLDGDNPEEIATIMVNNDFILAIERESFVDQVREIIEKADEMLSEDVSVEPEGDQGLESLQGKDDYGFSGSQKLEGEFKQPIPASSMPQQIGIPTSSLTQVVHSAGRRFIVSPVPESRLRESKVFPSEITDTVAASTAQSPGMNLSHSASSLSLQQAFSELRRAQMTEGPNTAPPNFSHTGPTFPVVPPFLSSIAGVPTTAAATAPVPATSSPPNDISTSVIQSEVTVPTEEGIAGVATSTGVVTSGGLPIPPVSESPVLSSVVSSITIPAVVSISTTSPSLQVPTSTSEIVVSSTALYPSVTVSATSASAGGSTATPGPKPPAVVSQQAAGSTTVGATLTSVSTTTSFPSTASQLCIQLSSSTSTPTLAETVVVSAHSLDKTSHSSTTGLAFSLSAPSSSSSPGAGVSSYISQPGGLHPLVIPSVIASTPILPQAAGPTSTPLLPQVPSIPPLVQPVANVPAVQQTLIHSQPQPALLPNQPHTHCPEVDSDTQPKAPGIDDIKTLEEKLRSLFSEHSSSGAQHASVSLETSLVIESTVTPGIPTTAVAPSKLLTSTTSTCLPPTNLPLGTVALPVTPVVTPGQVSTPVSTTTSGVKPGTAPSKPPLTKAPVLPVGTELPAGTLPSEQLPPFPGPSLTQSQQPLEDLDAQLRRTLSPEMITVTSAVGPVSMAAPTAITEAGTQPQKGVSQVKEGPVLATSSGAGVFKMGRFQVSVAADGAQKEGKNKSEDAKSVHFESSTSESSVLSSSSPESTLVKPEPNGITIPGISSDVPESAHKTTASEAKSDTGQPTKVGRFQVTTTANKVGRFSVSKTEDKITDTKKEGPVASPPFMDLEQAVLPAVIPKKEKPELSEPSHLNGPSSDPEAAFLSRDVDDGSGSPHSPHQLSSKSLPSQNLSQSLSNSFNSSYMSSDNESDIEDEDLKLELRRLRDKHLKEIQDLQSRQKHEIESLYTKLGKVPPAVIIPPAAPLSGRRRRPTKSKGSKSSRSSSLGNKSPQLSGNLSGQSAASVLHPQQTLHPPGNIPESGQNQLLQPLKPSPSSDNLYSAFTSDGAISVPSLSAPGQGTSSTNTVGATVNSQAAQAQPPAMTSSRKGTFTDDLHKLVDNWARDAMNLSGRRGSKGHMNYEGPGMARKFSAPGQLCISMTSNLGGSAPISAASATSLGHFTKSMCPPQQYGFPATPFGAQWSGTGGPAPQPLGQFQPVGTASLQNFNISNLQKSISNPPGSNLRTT
inactive: [1] -0.011 | [2] 0.023 | [3] 0.049 | [4] -0.007 | [5] -0.003

UBE2J1 (UniProt Q9Y385)
Sequence of UniProt Q9Y385 (Q9Y385 whole entry, looked up): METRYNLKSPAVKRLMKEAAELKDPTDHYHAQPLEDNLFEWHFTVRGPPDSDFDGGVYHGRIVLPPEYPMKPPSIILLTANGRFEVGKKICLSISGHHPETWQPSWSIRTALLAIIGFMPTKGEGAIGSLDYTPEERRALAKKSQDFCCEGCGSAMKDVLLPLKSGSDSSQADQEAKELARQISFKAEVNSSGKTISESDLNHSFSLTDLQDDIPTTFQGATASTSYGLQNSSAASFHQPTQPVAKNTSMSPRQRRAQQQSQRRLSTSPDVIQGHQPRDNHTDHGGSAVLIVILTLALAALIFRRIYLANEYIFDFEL
inactive: [1] -0.061 | [2] -0.011 | [3] 0.05 | [4] -0.039 | [5] -0.068

UBA6
inactive: [1] -0.018 | [2] 0 | [3] 0.06 | [4] 0.001 | [5] -0.002

TRIM4 (UniProt Q9C037)
inactive: [1] -0.049 | [2] -0.014 | [3] 0.254 | [4] -0.04 | [5] -0.038

WDR37 isoform 2 (UniProt Q9Y2I8)
inactive: [1] 0.039 | [2] -0.06 | [3] 0.062 | [4] 0.079 | [5] 0.054

XRCC6 (UniProt P12956)
Sequence of UniProt P12956 (P12956 whole entry, looked up): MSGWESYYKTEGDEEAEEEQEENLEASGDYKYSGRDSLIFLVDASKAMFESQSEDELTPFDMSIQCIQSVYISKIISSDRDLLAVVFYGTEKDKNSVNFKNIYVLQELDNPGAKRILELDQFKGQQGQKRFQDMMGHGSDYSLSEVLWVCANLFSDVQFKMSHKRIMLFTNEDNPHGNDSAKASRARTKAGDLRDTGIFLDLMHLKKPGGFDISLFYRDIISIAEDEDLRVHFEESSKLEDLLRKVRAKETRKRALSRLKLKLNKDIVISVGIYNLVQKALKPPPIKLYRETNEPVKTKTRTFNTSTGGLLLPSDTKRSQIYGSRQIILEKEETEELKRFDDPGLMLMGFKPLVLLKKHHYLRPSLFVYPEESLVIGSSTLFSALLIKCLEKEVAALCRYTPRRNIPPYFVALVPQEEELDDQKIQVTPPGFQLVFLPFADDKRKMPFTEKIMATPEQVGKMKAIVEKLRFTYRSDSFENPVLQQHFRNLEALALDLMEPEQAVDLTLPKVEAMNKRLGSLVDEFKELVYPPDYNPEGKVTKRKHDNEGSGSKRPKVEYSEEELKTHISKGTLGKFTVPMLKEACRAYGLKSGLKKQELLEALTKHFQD
inactive: [1] -0.04 | [2] 0.044 | [3] 0.114 | [4] -0.022 | [5] -0.003

TUBA4A (UniProt C9JJQ8)
inactive: [1] -0.081 | [2] 0.036 | [3] 0 | [4] -0.011 | [5] 0.229

UCHL5 isoform 3 (UniProt Q9Y5K5)
Sequence of UniProt Q9Y5K5 (Q9Y5K5 whole entry, looked up): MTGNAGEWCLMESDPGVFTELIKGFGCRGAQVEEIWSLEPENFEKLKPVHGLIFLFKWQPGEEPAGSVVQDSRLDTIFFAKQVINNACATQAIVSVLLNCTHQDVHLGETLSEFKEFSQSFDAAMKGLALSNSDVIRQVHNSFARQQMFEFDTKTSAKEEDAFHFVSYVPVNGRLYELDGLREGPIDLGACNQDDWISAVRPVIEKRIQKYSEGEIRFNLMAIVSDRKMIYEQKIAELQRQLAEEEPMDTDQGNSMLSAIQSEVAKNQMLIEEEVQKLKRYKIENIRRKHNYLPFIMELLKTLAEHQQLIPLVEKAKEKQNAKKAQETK
inactive: [1] 0.021 | [2] 0.232 | [3] -0.123 | [4] 0.069 | [5] 0.167

TSG101 (UniProt Q99816)
inactive: [1] 0 | [2] 0.032 | [3] 0.074 | [4] -0.015 | [5] -0.016

UBLCP1 (UniProt Q8WVY7)
Sequence of UniProt Q8WVY7 (Q8WVY7 whole entry, looked up): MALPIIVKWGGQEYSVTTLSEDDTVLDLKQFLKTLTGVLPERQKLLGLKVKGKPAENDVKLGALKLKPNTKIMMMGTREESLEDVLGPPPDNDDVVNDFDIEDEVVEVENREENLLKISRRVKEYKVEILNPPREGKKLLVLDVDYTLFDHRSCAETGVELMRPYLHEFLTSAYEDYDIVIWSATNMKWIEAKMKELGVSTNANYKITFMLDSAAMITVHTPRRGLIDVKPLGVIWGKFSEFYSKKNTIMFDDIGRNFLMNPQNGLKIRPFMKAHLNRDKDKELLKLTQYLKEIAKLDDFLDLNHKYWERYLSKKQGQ
inactive: [1] -0.066 | [2] 0.067 | [3] 0.066 | [4] -0.018 | [5] 0.011

WARS1 (UniProt G3V5U1)
inactive: [1] 0.193

VPS37A (UniProt Q8NEZ2)
Sequence of UniProt Q8NEZ2 (Q8NEZ2 whole entry, looked up): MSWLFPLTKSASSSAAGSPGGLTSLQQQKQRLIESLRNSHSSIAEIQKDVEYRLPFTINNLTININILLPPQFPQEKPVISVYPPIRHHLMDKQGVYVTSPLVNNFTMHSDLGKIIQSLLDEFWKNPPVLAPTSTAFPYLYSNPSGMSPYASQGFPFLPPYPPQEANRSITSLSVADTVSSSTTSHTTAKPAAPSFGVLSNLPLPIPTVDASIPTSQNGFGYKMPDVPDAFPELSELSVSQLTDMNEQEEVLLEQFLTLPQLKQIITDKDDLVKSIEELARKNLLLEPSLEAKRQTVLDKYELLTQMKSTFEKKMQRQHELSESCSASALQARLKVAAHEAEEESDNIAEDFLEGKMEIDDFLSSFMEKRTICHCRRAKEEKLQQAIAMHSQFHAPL
inactive: [1] -0.076 | [2] 0.088 | [3] 0.126 | [4] 0.007 | [5] 0.036

UBAP1 isoform 4 (UniProt Q9NZ09)
inactive: [1] 0.021 | [2] 0.005 | [3] 0.129 | [4] -0.171 | [5] -0.072

WASHC2C, A0A096LPC5
inactive: [1] 0.015 | [2] 0.012 | [3] 0.008 | [4] 0.027 | [5] 0.001

TRAPPC11 (UniProt Q7Z392)
inactive: [1] 0.004 | [2] 0.117 | [3] 0.077 | [4] -0.031 | [5] 0.027

UTP3 (UniProt Q9NQZ2)
inactive: [1] 0.049 | [2] -0.312 | [3] -0.041 | [4] 0.042 | [5] -0.007

WDR4 isoform 3 (UniProt P57081)
inactive: [1] -0.18

TMEM70 (UniProt Q9BUB7)
inactive: [1] -0.002 | [2] 0.065 | [3] 0.057 | [4] -0.05 | [5] -0.002

USP48 (UniProt Q86UV5)
inactive: [1] 0

TMEM9 (UniProt Q9P0T7)
inactive: [1] 0.008 | [2] 0.02 | [3] -0.002 | [4] -0.027 | [5] -0.079

UXT isoform 2 (UniProt Q9UBK9)
inactive: [1] 0.046 | [2] 0.063 | [3] 0.065 | [4] -0.005 | [5] -0.077

VWA3B isoform 6 (UniProt Q502W6)
inactive: [1] -0.161 | [2] 0.069 | [3] 0.162 | [4] 0.129 | [5] 0.064

TRMT2A (UniProt Q8IZ69)
Sequence of UniProt Q8IZ69 (Q8IZ69 whole entry, looked up): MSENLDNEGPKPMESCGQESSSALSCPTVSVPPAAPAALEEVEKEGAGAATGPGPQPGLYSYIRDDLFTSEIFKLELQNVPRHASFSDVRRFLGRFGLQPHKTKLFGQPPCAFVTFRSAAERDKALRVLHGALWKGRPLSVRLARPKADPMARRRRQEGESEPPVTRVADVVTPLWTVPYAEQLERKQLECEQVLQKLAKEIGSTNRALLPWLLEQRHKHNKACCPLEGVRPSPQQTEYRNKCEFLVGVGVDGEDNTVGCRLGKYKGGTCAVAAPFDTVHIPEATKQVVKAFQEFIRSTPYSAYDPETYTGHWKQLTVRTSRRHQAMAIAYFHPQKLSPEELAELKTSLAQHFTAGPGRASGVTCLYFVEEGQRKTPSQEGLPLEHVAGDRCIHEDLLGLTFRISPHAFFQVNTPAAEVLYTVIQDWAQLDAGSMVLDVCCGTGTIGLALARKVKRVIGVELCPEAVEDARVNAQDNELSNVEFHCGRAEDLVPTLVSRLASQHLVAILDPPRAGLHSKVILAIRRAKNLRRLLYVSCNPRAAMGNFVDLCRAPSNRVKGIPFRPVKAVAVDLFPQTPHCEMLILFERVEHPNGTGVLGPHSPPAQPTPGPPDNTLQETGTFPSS
inactive: [1] -0.008 | [2] -0.042 | [3] -0.026 | [4] 0.1 | [5] 0.058

VPS13B (UniProt Q7Z7G8)
inactive: [1] 0 | [2] -0.008 | [3] 0.068 | [4] -0.057 | [5] 0.031

TPM2 (UniProt P07951)
inactive: [1] -0.041 | [2] -0.117 | [3] -0.195 | [4] -0.017 | [5] 0.014

TRIP10 (UniProt Q15642)
inactive: [1] 0.016 | [2] 0.005 | [3] 0.081 | [4] 0.014 | [5] 0.037

TMEM161B (UniProt Q8NDZ6)
inactive: [1] -0.076 | [2] 0.13 | [3] 0.018 | [4] 0.092 | [5] 0.08

VKORC1 (UniProt Q9BQB6)
inactive: [1] -0.058 | [2] 0.132 | [3] 0.083 | [4] -0.183 | [5] -0.012

WDR62 isoform 4 (UniProt O43379)
inactive: [1] 0.007 | [2] 0.027 | [3] 0.031 | [4] 0.004 | [5] 0.009

TOMM20 (UniProt Q15388)
inactive: [1] 0.021 | [2] 0.025 | [3] 0.028 | [4] 0.006 | [5] 0.008

UBAP2L isoform 1 (UniProt Q14157)
inactive: [1] 0.038 | [2] 0.004 | [3] 0.059 | [4] 0.001 | [5] 0.011

VPS50 (UniProt Q96JG6)
inactive: [1] -0.039 | [2] 0.055 | [3] 0.022 | [4] -0.013 | [5] 0.01

TMEM8A (UniProt Q9HCN3)
inactive: [1] 0.017 | [2] 0.038 | [3] -0.011 | [4] 0.038 | [5] 0.094

TRMT10A (UniProt Q8TBZ6)
inactive: [1] -0.038 | [2] 0.028 | [3] 0.006 | [4] -0.033 | [5] -0.055

TTI1 (UniProt O43156)
inactive: [1] -0.034 | [2] 0.136 | [3] 0.022 | [4] -0.025 | [5] -0.085

TSPAN13 (UniProt O95857)
inactive: [1] -0.195 | [2] 0.023 | [4] 0.076 | [5] 0.018
active: [3] 0.639

TRIM23 (UniProt P36406)
inactive: [1] 0.023 | [2] 0.122 | [3] 0.049 | [4] -0.096 | [5] -0.05

VPS39 (UniProt Q96JC1)
inactive: [1] -0.087 | [2] 0.018 | [3] 0.071 | [4] -0.009 | [5] -0.052

UFM1 (UniProt P61960)
inactive: [1] -0.019 | [2] 0.363 | [3] 0.049 | [4] -0.164 | [5] 0.083

TMEM128 (UniProt Q5BJH2)
inactive: [1] -0.038 | [2] -0.001 | [3] 0.185 | [4] -0.1 | [5] 0
